Data from PubChem BioAssay AID1259313 (Sanford-Burnham Center for Chemical Genomics, 2017).
The whole screen tested about 340,000 compounds, of which about 8,500 (2.5%) were called active. The sample holds actives, similar compounds and a random draw of the others, so the mix is not that of the screen. Values without a mark were called inactive.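 Rule for the calls: active = melting temperature shift of at least 10% of the positive control shift, at one fixed dose; inactive = the rest.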

test system: Glutamate receptor ionotropic, NMDA 3A (GRIN3A) ligand-binding domain; test: binders of NR3A ligand-binding domain, primary screen, biophysical, differential scanning fluorimetry, uHTS (AID 1259313); details: NR3A LBD differential scanning fluorimetry, at 25 µM, stronger effect = higher value, 0% = protein alone, 100% = glycine-bound protein

Point of comparison: O=C(Nc1ccc(Cl)cn1)c1ccc2c(c1)OCCO2, Tm shift relative to glycine control -0.17%. Against it:
- CC(C)NC(=O)c1ccccc1S(=O)c1ccccc1C#N (centres undefined) — lower, -0.24%
- Cc1noc(C)c1S(=O)(=O)N(C)Cc1ccccc1 — lower, -2.24%
- CCNC(=O)CCc1nc(-c2ccc(C(C)(C)C)cc2)no1 — higher, 2.39%
- COCCN(CCOC)S(=O)(=O)NC[C@H]1O[C@@H](n2cnc3c(N)ncnc32)[C@H](O)[C@@H]1O — lower, -2.01%
- CN(NS(=O)(=O)c1cccs1)c1ncc(C(F)(F)F)cc1Cl — lower, -0.95%
- O=C(/C=C/c1ccc([N+](=O)[O-])o1)NNC(=O)c1ccc(F)cc1 — lower, -1.3%
- O=C(NCCCN1CCOCC1)c1cn(-c2ccccc2)nc1-c1ccc(F)cc1 — lower, -0.58%
- O=C(CCn1nnc2ccccc21)OCC(=O)c1ccc([N+](=O)[O-])cc1 — lower, -0.44%
- Cc1ccc(C(=O)NNC(=O)c2ccc3c(c2)OCCO3)cc1 — higher, 1.65%
- O=S(=O)(c1cccc(Cn2nnc(-c3ccc(F)cc3)n2)c1)N1CCOCC1 — higher, 0.18%
- COc1ccc(S(=O)(=O)N(C)C[C@H]2Oc3c(NC(=O)Nc4ccc5c(c4)OCO5)cccc3C(=O)N([C@H](C)CO)C[C@@H]2C)cc1 — lower, -34%
- CC(=O)NC(=S)Nc1ccc(NC(=O)c2cccnc2)cc1 — higher, 2.02%
- CCOC(=O)c1ccc(NC(=O)c2cccnc2)cc1 — higher, 0.68%
- Cc1ccc(-n2nc3cc(C)c(NC(=O)c4cccnc4)cc3n2)cc1 — lower, -2.09%
- Cc1cc(NS(=O)(=O)c2ccc(NC(=O)c3cccnc3)cc2)nc(C)n1 — lower, -0.7%
- Cc1ccc(C2CC(c3cccc(NS(C)(=O)=O)c3)=NN2S(C)(=O)=O)cc1 (centres undefined) — lower, -1.41%
- CC(C)(C)C(=O)COC(=O)c1cc(S(=O)(=O)N2CCCCC2)ccc1N1CCOCC1 — lower, -1.85%
- COc1ccccc1CNS(=O)(=O)c1ccc2c(c1)NC(=O)CS2 — higher, 1.27%
- COc1ccc(Cl)cc1C=CC=Nc1ccc(S(N)(=O)=O)cc1 — lower, -9.77%
- O=C(NN=Cc1ccccc1)c1ccccc1 — higher, 3.44%
- CSc1ccc(/C=N\NC(=O)CC(=O)NC(C)C)cc1 — lower, -7.31%
- CC(=NNC(=O)c1ccc2nc[nH]c2c1)c1ccc(Br)cc1 — lower, -13%
- Cc1nc2ccc(C(=O)N/N=C/c3ccc(O)cc3)cc2[nH]1 — lower, -4.58%
- c1ccc(COc2ccccc2CNCc2cccnc2)cc1 — lower, -0.7%
- COCC(C)n1c(SCC(=O)NC2CCCCC2C)nc2ccccc2c1=O (centres undefined) — lower, -0.26%
- CCOn1c(SC(C)C)nc2ccccc2c1=O — lower, -0.18%
- CCOC(=O)CCCCCC(=O)Nc1ccc2c(c1)CC(=O)N([C@@H](C)CO)C[C@H](C)[C@@H](CN(C)Cc1ccccc1)O2 — higher, 0.56%
- COc1ccc(NCc2nnc(SCc3ccccc3)n2-c2ccc(OC)cc2)cc1 — lower, -0.87%
- CCc1nonc1NC(=O)c1oc2ccc(Cl)cc2c1C — lower, -0.44%
- COc1ccc(CCNC(=O)COC(=O)Cc2ccccc2F)cc1 — higher, 1.52%
- COc1ccc(CCNC(=O)COC(=O)Cc2cc(OC)c(OC)c(OC)c2)cc1 — lower, -0.75%
- NC(=S)c1ccc(C(N)=S)o1 — higher, 9.83%
- COc1ccc(C(C(=O)NCC2CCCO2)N(C(=O)Cn2nnc3ccccc32)c2ccc(NC(C)=O)cc2)cc1OC (centres undefined) — higher, 1.93%
- O=C(CNC(=O)c1cccs1)N/N=C/c1cccc(Br)c1 — lower, -2.08%
- CC(=O)NC(Cc1c[nH]c2ccccc12)C(=O)NCCc1ccccc1 (centres undefined) — higher, 1.08%
- OC(CNCC1CCCO1)Cn1c2ccc(Br)cc2c2cc(Br)ccc21 (centres undefined) — lower, -15.9%
- O=[N+]([O-])c1cccc(/C=N/Nc2ncc(Br)cn2)c1 — lower, -2.79%
- O=C1/C(=C\c2ccc([N+](=O)[O-])cc2)CS(=O)(=O)C/C1=C/c1ccc([N+](=O)[O-])cc1 — lower, -9.77%
- CC(C)c1ccc(C=NNc2ccc([N+](=O)[O-])cn2)cc1 — lower, -2.51%
- O=[N+]([O-])c1ccc(N=NNc2ccc([N+](=O)[O-])cc2)cc1 — higher, 4.69%
- CC1(C)Cc2c(sc(NC(=O)C(=O)N3CCOCC3)c2C#N)CO1 — higher, 2.25%
- O=C(CN1C2CCC1CC(NC(=O)C1CC1)C2)NCc1ccccc1 (centres undefined) — lower, -0.34%
- O=C(COC(=O)C1CC2CCCC(C1)C2=O)NC(=O)c1ccccc1 (centres undefined) — lower, -1.22%
- Cc1c(C(=O)NNC(=O)c2ccncc2)oc2ccccc12 — higher, 2.4%
- COc1ccc(NC(=O)N2CCCC2C(=O)NCc2ccccc2Cl)cc1 (centres undefined) — lower, -2.42%
- FC(F)(F)c1cccc(-c2cc3ccccc3nc2N2CCCC2)c1 — lower, -0.24%
- Cc1ccc(S(=O)(=O)N(c2cccc(C)c2)C2CCS(=O)(=O)C2)cc1 (centres undefined) — lower, -3.26%

O=C(N/N=C/c1ccc([N+](=O)[O-])o1)c1cn(-c2ccccc2)nc1-c1ccc(F)cc1 was tested, and the Tm shift relative to glycine control was 57.3% (active).
Cc1nc(NC(=O)c2ccc3c(c2)OCCO3)ccc1Br was tested, and the Tm shift relative to glycine control was 11.1% (active).
In the case of Cc1cc2nc(-c3ccc(NC(=O)c4cccnc4)cc3)oc2cc1C, the Tm shift relative to glycine control is reported as 24.6% (active).
For Cc1ccc2nc(-c3ccc(NC(=O)c4cccnc4)cc3)oc2c1, the Tm shift relative to glycine control was 24% (active).
For O=C(N/N=C/c1ccc(Cl)c(Cl)c1)c1ccc2nc[nH]c2c1, the Tm shift relative to glycine control was 27.4% (active).
CSc1ccc(/C=N/NC(=O)c2cccc(Cl)c2)cc1 was tested, and the Tm shift relative to glycine control was 19.1% (active).
For CCOC(=O)C(C)Sc1nc2ccccc2c(=O)n1CC1CCCCC1 (centres undefined), the Tm shift relative to glycine control was 15.7% (active).
For COc1ccc(CCNC(=O)COC(=O)Cc2cccc(F)c2)cc1, the Tm shift relative to glycine control was 15.5% (active).
O=C(NC(Cc1c[nH]c2ccccc12)C(=O)N/N=C/c1ccc(Br)cc1)c1cccs1 (centres undefined) was tested, and the Tm shift relative to glycine control was 19.7% (active).
For O=[N+]([O-])c1ccc(N/N=C/c2ccccc2)cc1, the Tm shift relative to glycine control was 29.2% (active).
O=[N+]([O-])c1ccc(C=NN=Cc2ccc([N+](=O)[O-])cc2)cc1 was tested, and the Tm shift relative to glycine control was 12.6% (active).
